HIF-2a block: inhibitors of HIF-2a. inhibition, % at 18.8 µM. 786-0 RCC cells HIF-2a reporter, luciferase luminescence, overnight. actives 0.72% (n = 360,000);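 active = inhibition of the luminescence signal of 40% or more relative to plate controls, in a single-dose primary screen at 18.75 µM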
KKLEB cytotox: counter-screen for CF NF-kB inhibitors: cytotoxicity; KKLEB CF airway cells viability, ATPlite luminescence, overnight; stronger effect = lower value; cells stimulated with P. aeruginosa culture filtrate; activity change (cytotoxicity), % at 5 µM; actives 0.36% (n = 360,000);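 active = corrected activity change at or below -50% at 5 µM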
TWEAK Fn14 block: blocks TWEAK-Fn14 interaction in a reporter cell assay; TWEAK-stimulated Fn14 reporter cells, luciferase luminescence, 8 h; inhibition, % at 10 µM; actives 2% (n = 360,000); AID 1159606; in the data active = inhibition above about 50%
CF NFkB inh: cystic fibrosis NF-kB activation inhibition; KKLEB NF-kB-GFP reporter, PAF-induced, GFP fluorescence overnight; AID 588850; actives 0.86% (n = 360,000); inhibition, % at 5 µM;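 active = at least 50% inhibition at 5 µM, scaled per plate between neutral and stimulator controls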;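 note: PAF is a Pseudomonas aeruginosa culture filtrate used as stimulus; plate controls were PAF-stimulated DMSO wells for no effect and unstimulated DMSO wells for full effect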
TROY signal inh: inhibitors of TROY-dependent NF-kB signaling; Q293 LMP1-TROYcd NF-kB luciferase reporter, 4 h; inhibition, % at 10 µM; actives 0.98% (n = 360,000); AID 1347056;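 active = compounds whose plate-normalised and pattern-corrected inhibition of the luciferase reporter signal at the single screening dose is 50% or more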
Peg3 prom inh: Peg3 promoter activity inhibition | inhibition, % at 20 µM | HeLa PEG-Prom luciferase reporter, luminescence, overnight | actives 1.7% (n = 360,000);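 active = inhibition of at least 50% at 20 µM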
Mdm2 MdmX conf: confirmation of inhibitors of human Mdm2/MdmX interaction, set 2; shares compounds with HIF-2a block; SaOS-2 split-luciferase Mdm2/MdmX complementation, luminescence; inhibition, % at 8 µM; actives 99% (n = 740);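 active = mean inhibition of the luminescence signal across two replicates at or above 26 percent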
HIF-2a inh conf: confirmation of HIF-2a inhibitors; actives 56% (n = 1,800); shares compounds with HIF-2a block; inhibition, % at 18.8 µM; 786-0 RCC cells, HIF-2a luciferase reporter luminescence, overnight; AID 651580;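 active = mean inhibition across four replicates of at least 40 percent at the single tested concentration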
HIF-1a counter: counter-screen for HIF-2a inhibitors: HIF-1a inhibition in MiaPaCa-2 cells; shares compounds with HIF-2a block; MiaPaCa-2 HIF-1a luciferase reporter, desferoxamine, overnight; inhibition, % at 18.8 µM; actives 72% (n = 1,800); AID 651589;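 active = mean inhibition of the reporter signal across four replicates at the single tested dose of 50% or more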
* hit, by the source's call; . = no result shown. Most compounds without a hit are left out; they make up all but 4% or so of the library.

SMILES	HIF-2a block	KKLEB cytotox	TWEAK Fn14 block	CF NFkB inh	TROY signal inh	Peg3 prom inh	HIF-2a inh conf	HIF-1a counter	others
COC(=O)c1cc(=O)n(Cc2ccc3c(c2)OCO3)c(=Nc2ccc(F)c(Cl)c2)s1	53.2*	-15.3	31.2	44.3	-5.0	57.1*	6.1	58.9*
COc1ccc2[nH]c3c(=O)n(/N=C/[C@H]4C(C)C=C(C)CC4C)c(=O)[nH]c3c2c1 (some centres not stated)	57.5*	-12.3	7.4	5.8	-22.6	51.0*	-2.0	100.2*
CCOC(=O)Cc1ccc(NC(=O)c2ccc(C(C)(C)C)cc2)cc1	90.3*	-10.2	24.6	7.8	-5.0	-44.8	97.1*	76.6*
O=C(NC1CC1)C1CCN(S(=O)(=O)c2ccc(Cl)c([N+](=O)[O-])c2)CC1	21.6	9.2	0.3	-5.8	11.8	40.7	.	.	Mdm2 MdmX conf=102.2*
N#CCCN1CCN(C(=O)c2c(N)no[n+]2[O-])CC1	17.9	-0.4	-12.4	1.4	-6.8	3.3	.	.
COC(=O)c1cc(=O)n(Cc2ccco2)c(=Nc2ccc(F)c(Cl)c2)s1	67.4*	0.6	41.3	3.7	10.5	102.2*	62.3*	105.3*
CN1CCc2c(sc3nc(SCC(N)=O)n(-c4ccc(Cl)cc4)c(=O)c23)C1	-2.2	5.5	-3.3	-22.4	-8.0	-3.8	.	.
CCOc1ccccc1CNC(=O)C1CCN(c2nnc(C)c3c(C)n(-c4ccc(C)cc4)nc23)CC1	70.5*	-21.0	-13.2	-47.6	-28.0	97.0*	51.4*	97.8*
CSc1ncc(Cl)c(C(=O)Nc2nnc(SC/C=C/c3ccccc3)s2)n1	7.4	11.2	-12.3	-8.2	30.2	13.3	.	.
O=C(Nc1ccccc1Cl)C(=O)c1cn(CC(=O)N2CCOCC2)c2ccccc12	-158.4	-20.2	-3.5	-9.2	-69.5	-248.4	.	.
CCOC(=O)/C(=C/c1c(C)n(C)c2ccc([N+](=O)[O-])cc12)C(C)=O	72.3*	-8.8	72.6*	2.3	50.5*	48.6	70.2*	59.5*
COCCNc1nnnc2c1sc1nc(N3CCOCC3)c3c(c12)CC(C)(C)OC3	14.9	15.5	-7.1	-4.9	-4.3	22.2	.	.
Cc1cc(Cl)c(S(=O)(=O)N2CCCCCC2)cc1OCC(=O)NC1CCCCC1	14.5	8.9	19.9	8.6	16.2	8.3	.	.
COc1cccc2c1C(CCCC(=O)O)CCC2 (configuration not stated)	7.3	2.0	-0.3	15.3	-3.2	10.2	.	.
Cc1ccccc1NC1=C/C(=N\S(=O)(=O)c2cccs2)c2ccccc2C1=O	92.8*	-93.4*	101.6*	93.7*	66.5*	102.1*	.	.	Mdm2 MdmX conf=103.2*
CCOC(=O)COc1ccc(S(=O)(=O)N2CCN(c3ccccc3)CC2)cc1	67.0*	-7.8	9.2	8.8	1.1	6.0	19.1	0.0
CCOc1ccc(CNC(=O)C2CCN(c3nnc(C)c4c(C)n(-c5ccc(C)cc5)nc34)CC2)cc1	68.9*	-2.4	-31.0	-57.6	4.3	101.2*	7.7	31.7
CC(=O)Nc1ccc(SCC(=O)c2cc(C)n(Cc3cccs3)c2C)cc1	70.7*	-55.7*	93.3*	12.7	37.6	45.8	81.6*	88.8*
COc1cc2nc(CN(C)Cc3ccc(Cl)cc3)[nH]c(=O)c2cc1OC	28.0	-1.5	20.0	11.2	-17.1	16.3	.	.
CCN1CCN(c2ncnc3c2cnn3-c2ccc(Cl)cc2)CC1	-250.1	-5.9	8.8	7.9	40.9	-272.6	.	.
NC(=O)c1ncn([C@@H]2O[C@H](CNCc3ccc(OCC(=O)Nc4nccs4)cc3)[C@@H](O)[C@H]2O)n1	-12.5	-4.5	-5.9	3.5	-8.5	-6.2	.	.
CCN(CC)S(=O)(=O)c1ccc(-c2cn3cc(Cl)ccc3n2)cc1	-118.1	-4.3	15.3	3.5	-18.9	-48.2	.	.
Cc1cccc(Cc2cnc(N3C(=N)SC(c4ccccc4)C3=O)s2)c1 (configuration not stated)	26.2	-8.5	-1.6	14.9	10.7	15.9	.	.
CCc1nc2c(OCc3ccc(Cl)cc3)cccn2c1N(C)C(=O)c1cccs1	9.0	-14.9	-3.1	16.3	-0.1	14.0	.	.
CCCNC(=O)N(CCOC)CC1CCCN(C2Cc3ccccc3C2)C1 (configuration not stated)	16.5	-0.8	3.5	18.1	8.4	7.0	.	.
SMILES	HIF-2a block	KKLEB cytotox	TWEAK Fn14 block	CF NFkB inh	TROY signal inh	Peg3 prom inh	HIF-2a inh conf	HIF-1a counter	others
CCOC(=O)c1nnc(-c2ccccc2)nc1Sc1ccccc1Cl	62.9*	-6.2	56.7*	31.4	33.9	50.6*	10.7	91.5*
CCc1ccc(NC(=O)c2cnn3ccccc23)cc1	49.8*	-17.3	93.3*	4.4	53.3*	36.8	67.9*	74.6*
CSc1ccc(/C=N/Nc2cccc(C(=O)O)c2)cc1	71.5*	7.0	-60.7	1.3	-27.6	68.0*	85.3*	-89.7
Cc1ccc([C@@H]2C[C@H]3[C@@H](CN2S(=O)(=O)c2ccc(Cl)cc2)C(=O)C[C@@H](c2cccc4ccccc24)N3S(=O)(=O)c2ccc(C)cc2)cc1	4.2	6.1	1.0	-9.0	-5.1	5.9	.	.
Cc1nc2cc(-c3cccc(F)c3)nn2c(C)c1CCC(=O)NC(C)CCc1ccco1 (configuration not stated)	73.5*	-12.8	67.4*	9.8	9.4	-0.6	81.7*	72.2*
CC(=O)Nc1ccc(Sc2ccc([N+](=O)[O-])o2)cc1	91.2*	-50.5*	94.9*	89.5*	36.6	96.8*	94.1*	102.5*
O=C(O)CCS(=O)(=O)c1nc(-c2cccs2)cc(C(F)(F)F)n1	4.6	-1.2	8.9	16.5	10.6	12.1	.	.
Cc1ccc(C=Nc2ccccc2C(N)=O)o1	8.9	-6.6	-6.5	8.9	-12.3	-13.6	.	.
CCSc1nnc(NC(=O)c2nc(S(=O)(=O)Cc3ccc(F)cc3)ncc2Cl)s1	87.9*	-97.2*	99.5*	91.7*	-2.3	107.0*	-29.3	96.7*
Cc1cc(C(=O)COC(=O)c2ccc(O)cc2O)c(C)n1C(C)C	-102.7	-6.5	1.4	13.6	8.4	-290.8	.	.
Cc1ccc2[nH]c(=O)cc(C(=O)OCC(=O)c3ccccc3)c2c1	18.0	4.3	4.3	2.1	11.1	0.6	.	.
CCOC(=O)COc1ccc(S(=O)(=O)N2CCc3ccccc3C2)cc1	43.9*	-10.5	-13.9	15.6	8.0	7.8	14.8	-2.0
CCN1CCN(S(=O)(=O)c2cc(OCC(=O)NC3CCCCC3)c(C)cc2Cl)CC1	13.2	-0.4	15.6	-2.9	11.0	9.1	.	.
COc1ccc(C=CC(=O)C=CC=Cc2ccccc2)cc1	4.5	-19.4	-7.6	16.4	-32.8	-83.7	.	.
CCCCCCCCCCCCCCCC[N+](C)(C)CCl	54.5*	-33.2	-27.4	40.9	3.3	100.1*	39.1	74.8*
Cc1ccc(C(=O)NCc2nnc(SCC(=O)Nc3sc4c(c3C#N)CCCC4)n2C)cc1	3.0	3.5	-5.8	-12.6	-5.7	-3.2	.	.
